Source: PubChem BioAssay (NCATS)
Results filed as inconclusive are left out. The list shows a part of the results. The source made the active and inactive calls. Unless noted, calls follow the shape of the dose curve; as a rule, active = well fitted curve in the direction sought with a large enough effect; inconclusive = small, poorly fitted or top-dose-only effect, or another doubt; inactive = no such curve, though single readings can be large; an effect the other way counts as inactive or inconclusive.

Tests used:
[1] = molecular target: Rap guanine nucleotide exchange factor 3 (Homo sapiens) (UniProt O95398); assay: Confirmatory qHTS for agonist of cAMP-regulated guanine nucleotide exchange factor 3 (EPAC1) (AID 1645881); conditions: EPAC1 Rap1B BODIPY-GDP exchange fluorescence; series mostly up to 154 µM; also: nearly all actives have a fitted effect of over 75% in size; also: potency is read from the fitted curve at half-maximal effect;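 as to activation: EPAC1 catalysed release of BODIPY-GDP from Rap1B seen as fluorescence loss; 100% = effect of cAMP agonist control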
Sequence of Rap guanine nucleotide exchange factor 3 (Homo sapiens) (O95398 whole entry, looked up): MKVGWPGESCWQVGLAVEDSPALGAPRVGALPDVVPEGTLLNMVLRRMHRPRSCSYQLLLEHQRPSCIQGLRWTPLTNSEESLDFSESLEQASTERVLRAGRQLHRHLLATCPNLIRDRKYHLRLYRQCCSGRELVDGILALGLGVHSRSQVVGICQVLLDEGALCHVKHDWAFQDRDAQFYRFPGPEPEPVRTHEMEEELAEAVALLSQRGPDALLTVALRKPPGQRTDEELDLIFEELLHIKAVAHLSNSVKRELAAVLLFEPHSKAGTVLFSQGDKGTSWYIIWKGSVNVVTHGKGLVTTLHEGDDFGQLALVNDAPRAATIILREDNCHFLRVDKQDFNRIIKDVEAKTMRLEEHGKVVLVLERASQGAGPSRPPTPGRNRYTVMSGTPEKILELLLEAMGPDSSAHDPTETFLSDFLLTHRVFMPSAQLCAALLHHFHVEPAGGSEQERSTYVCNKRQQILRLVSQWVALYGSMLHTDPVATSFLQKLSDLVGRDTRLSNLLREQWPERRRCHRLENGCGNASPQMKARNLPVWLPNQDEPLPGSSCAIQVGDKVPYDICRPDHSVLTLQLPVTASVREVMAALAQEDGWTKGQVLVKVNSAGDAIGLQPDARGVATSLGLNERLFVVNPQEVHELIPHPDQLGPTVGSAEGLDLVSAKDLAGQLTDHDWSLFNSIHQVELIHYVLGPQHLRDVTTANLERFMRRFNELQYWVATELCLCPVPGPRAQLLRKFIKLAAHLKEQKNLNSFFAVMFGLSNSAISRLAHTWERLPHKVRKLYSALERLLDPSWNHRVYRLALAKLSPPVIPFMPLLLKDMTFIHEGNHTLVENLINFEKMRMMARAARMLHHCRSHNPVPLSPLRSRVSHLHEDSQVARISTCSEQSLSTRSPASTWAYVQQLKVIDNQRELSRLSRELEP

[2] = molecular target: Rap guanine nucleotide exchange factor 4 (Homo sapiens) (UniProt Q8WZA2); assay: Confirmatory qHTS for agonist of cAMP-regulated guanine nucleotide exchange factor 4 (EPAC2) (AID 1645884); conditions: EPAC2 GEF activity, Rap1B-BODIPY-GDP fluorescence; series mostly up to 154 µM;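 also: nucleotide exchange releases bodipy-GDP from Rap1 and this lowers its fluorescence; nearly all actives have a fitted effect of over 65% in size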; also: potency is read from the fitted curve at half-maximal effect; as to activation: % is scaled to controls: 0 for no effect and ±100 for the full control effect
Sequence of Rap guanine nucleotide exchange factor 4 (Homo sapiens) (Q8WZA2 whole entry, looked up): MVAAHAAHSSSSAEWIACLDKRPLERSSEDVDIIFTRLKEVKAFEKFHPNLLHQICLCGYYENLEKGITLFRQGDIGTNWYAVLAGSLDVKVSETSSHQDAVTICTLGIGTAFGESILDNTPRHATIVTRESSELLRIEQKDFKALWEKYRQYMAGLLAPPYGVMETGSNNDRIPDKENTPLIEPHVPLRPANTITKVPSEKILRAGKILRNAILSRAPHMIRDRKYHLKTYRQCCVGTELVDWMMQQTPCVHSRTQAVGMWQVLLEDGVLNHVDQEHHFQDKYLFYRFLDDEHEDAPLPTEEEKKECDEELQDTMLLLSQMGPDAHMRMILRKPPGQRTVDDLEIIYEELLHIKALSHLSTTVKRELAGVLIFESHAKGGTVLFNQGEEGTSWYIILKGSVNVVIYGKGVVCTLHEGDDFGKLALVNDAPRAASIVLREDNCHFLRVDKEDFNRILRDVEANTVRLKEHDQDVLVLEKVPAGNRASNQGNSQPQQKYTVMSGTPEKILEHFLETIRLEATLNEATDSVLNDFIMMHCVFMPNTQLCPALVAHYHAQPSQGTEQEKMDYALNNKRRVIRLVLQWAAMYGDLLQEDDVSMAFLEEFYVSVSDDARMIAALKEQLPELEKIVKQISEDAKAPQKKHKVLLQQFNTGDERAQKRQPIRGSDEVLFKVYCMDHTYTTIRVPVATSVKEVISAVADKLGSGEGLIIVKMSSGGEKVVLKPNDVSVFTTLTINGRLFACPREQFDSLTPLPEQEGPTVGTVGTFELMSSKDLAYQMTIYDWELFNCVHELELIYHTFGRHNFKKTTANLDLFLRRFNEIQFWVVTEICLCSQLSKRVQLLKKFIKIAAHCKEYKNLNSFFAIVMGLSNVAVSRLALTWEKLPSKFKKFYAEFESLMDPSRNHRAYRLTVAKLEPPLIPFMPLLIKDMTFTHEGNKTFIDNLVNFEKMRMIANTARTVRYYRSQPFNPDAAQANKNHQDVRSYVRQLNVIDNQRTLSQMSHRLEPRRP

[3] = molecular target: Rap guanine nucleotide exchange factor 4 (Homo sapiens) (UniProt Q8WZA2); assay: Confirmatory qHTS for antagonist of cAMP-regulated guanine nucleotide exchange factor 4 (EPAC2) (AID 1645885); conditions: EPAC2 Rap1B-BODIPY-GDP exchange fluorescence, biochemical; series mostly up to 12.7 µM; also: nearly all actives have a fitted effect of over 25% in size; also: potency is read from the fitted curve at half-maximal effect
[4] = molecular target: Rap guanine nucleotide exchange factor 3 (Homo sapiens) (UniProt O95398); assay: Counterscreen qHTS for antagonist of cAMP-regulated guanine nucleotide exchange factor 3 (EPAC1) (AID 1645888); conditions: Rap1B-BODIPY-GDP nucleotide exchange, fluorescence; series mostly up to 154 µM;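 also: fluorescence loss as bound BODIPY-GDP is released from Rap1B; % of control where 0% means no effect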
In short: (§1)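 Rap1B–BODIPY-GDP (250 nM) with 50 uM GDP; compounds pin-transferred to 9.74 nM–152 uM final (activator) or from 7.32 nM upwards (inhibitor). Fluorescence Ex/Em 480/540 nm read at 5 and 30 min, then after adding cAMP or buffer, at room temperature.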

[5] = molecular target: Rap guanine nucleotide exchange factor 3 (Homo sapiens) (UniProt O95398); assay: Counterscreen qHTS for agonist of cAMP-regulated guanine nucleotide exchange factor 3 (EPAC1) (AID 1645889); conditions: EPAC1 Rap1B-BODIPY-GDP exchange, fluorescence; series mostly up to 154 µM; also: nearly all actives have a fitted effect of over 40% in size; also: potency is read from the fitted curve at half-maximal effect; as to activation: % of control where 0% means no effect
In short: as §1

[6] = qHTS for Inhibitors of Plasmodium falciparum (DD2) proliferation (AID 504314);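 also: parasite DNA measured by SYBR Green fluorescence after red cell lysis; plate controls were DMSO vehicle for no effect and artemisinin wells for full effect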; conditions: P. falciparum Dd2 in erythrocytes, SYBR Green growth, 72 h; series mostly up to 1.12 µM
In short: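 Parasite proliferation measured as SYBR Green signal from Plasmodium DNA, mature erythrocytes lacking DNA. 72 h incubation, 37C; activity scaled between vehicle and 0.29 uM artemisinin, with correction from vehicle-only plates.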

[7] = qHTS for Inhibitors of Plasmodium falciparum (GB4) proliferation (AID 504315);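 also: 0% = DMSO vehicle and -100% = 0.29 µM artemisinin control; nearly all actives have a fitted effect of over 50% in size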; conditions: P. falciparum GB4 in erythrocytes, SYBR Green DNA, 72 h; series mostly up to 6.7 µM
In short: (§2)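 Parasite growth measured as SYBR Green DNA fluorescence (ex 485, em 535 nm) after overnight lysis following 72 h culture at 37 °C, 0.3% parasitemia, 2.5% hematocrit. Values normalized against DMSO and 0.29 uM artemisinin controls, with plate-stack correction.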

[8] = qHTS for Inhibitors of Plasmodium falciparum (7G8) proliferation (AID 504316);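 also: 0% = DMSO vehicle and -100% = 0.29 µM artemisinin full kill; nearly all actives have a fitted effect of over 65% in size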; conditions: P. falciparum 7G8 in erythrocytes, SYBR Green DNA, 72 h; series mostly up to 6.7 µM
In short: as §2

[9] = qHTS for Inhibitors of Plasmodium falciparum (HB3) proliferation (AID 504318);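 also: 0% = DMSO vehicle and -100% = artemisinin control; nearly all actives have a fitted effect of over 60% in size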; conditions: P. falciparum HB3 in erythrocytes, SYBR Green DNA, 72 h; series mostly up to 7.21 µM
In short: as §2

[10] = qHTS for Inhibitors of Plasmodium falciparum (CP250) proliferation (AID 504320);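 also: plate controls were DMSO vehicle for no effect and 0.29 µM artemisinin control for full effect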; conditions: P. falciparum CP250 in erythrocytes, SYBR Green DNA, 72 h; series mostly up to 6.7 µM
In short: as §2

[11] = molecular target: Tumor susceptibility gene 101 protein (Homo sapiens) (UniProt Q99816); assay: qHTS Assay for Iinhibitors of HIV-1 Budding by Blocking the Interaction of PTAP/TSG101: Hit Validation (AID 651600); conditions: PTAP peptide/TSG101 UEV interaction, biochemical assay; series mostly up to 57.5 µM; also: nearly all actives have a fitted effect of over 70% in size; also: potency is read from the fitted curve at half-maximal effect
Sequence of Tumor susceptibility gene 101 protein (Homo sapiens) (Q99816 whole entry, looked up, the tested form may be a part): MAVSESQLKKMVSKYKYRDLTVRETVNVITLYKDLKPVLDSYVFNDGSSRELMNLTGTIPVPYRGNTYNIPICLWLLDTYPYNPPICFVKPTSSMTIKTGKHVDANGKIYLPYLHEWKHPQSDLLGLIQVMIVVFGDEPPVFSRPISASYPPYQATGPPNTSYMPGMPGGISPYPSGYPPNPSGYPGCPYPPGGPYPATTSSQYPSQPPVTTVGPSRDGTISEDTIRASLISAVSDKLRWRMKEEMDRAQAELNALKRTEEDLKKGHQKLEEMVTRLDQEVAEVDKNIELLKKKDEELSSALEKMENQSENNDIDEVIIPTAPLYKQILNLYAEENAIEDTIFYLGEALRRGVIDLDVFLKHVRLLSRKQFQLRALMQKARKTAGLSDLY
In short: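 Compounds are added to the Tsg101 binding domain (10 uM final) in pH 7.5 HEPES buffer. FITC-PTAP peptide follows at 50 nM final. After 20 min at r.t., polarized FITC emission is measured.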

[12] = molecular target: Lethal(3)malignant brain tumor-like protein 1 (Homo sapiens) (UniProt Q9Y468); assay: qHTS Assay for the Inhibitors of L3MBTL1: Hit Validation (AID 540279); conditions: L3MBTL1 methyl-lysine binding inhibition, biochemical qHTS; also: potency is read from the fitted curve at half-maximal effect; nearly all actives have a fitted effect of over 70% in size
In short: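 L3MBTL1 (50 nM final) preformed 30 min with biotinylated H3(1-15)K9me1 peptide (75 nM), then compound 30 min at room temperature. Streptavidin donor and nickel chelate acceptor AlphaScreen beads (10 ug/mL each final) added for 30 min before read.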

[13] = qHTS Assay for the Inhibitors of L3MBTL1: Hit Validationin AlphaScreen Counterscreen (AID 602224); conditions: signal inhibition; series mostly up to 57.1 µM; also: 0% is about no effect
In short: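 Bead-only proximity control lacking target protein. Final 1 nM b-His6 with 10 ug/mL streptavidin donor and 10 ug/mL nickel chelate acceptor beads; 15 min compound exposure, then 30 min dark RT, then AlphaScreen read.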

[14] = AP1 Signaling Pathway (AID 357; active = well fitted curve in either direction with a large enough effect, not every such curve was filed as active;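 also: ME-180 reporter cells stimulated with EGF at its EC50 level; % is scaled to controls: 0 for no effect and ±100 for the full control effect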); conditions: ME-180 AP-1-bla reporter, EGF-induced, beta-lactamase ratio, 5 h; at 7.69 µM (top of the series) unless noted
In short: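 Read-out was the 460nm/530nm emission ratio (excitation 405nm) after CCF4 loading for 2.5 hours at room temperature. Cells carried an AP-1-driven beta-lactamase reporter, were stimulated with EC50 EGF plus compound for 5 hours, and AC50 values came from titrations.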

[15] = NFAT Signaling Pathway (AID 444; active = well fitted curve in either direction with a large enough effect, not every such curve was filed as active;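 also: carbachol stimulus at about its EC50 of 1 µM final; % is scaled to controls: 0 for no effect and ±100 for the full control effect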); conditions: Jurkat NFAT-bla M1, carbachol, beta-lactamase ratio, 5 h; at 7.69 µM (top of the series) unless noted
In short: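 Jurkat cells with NFAT-driven β-lactamase reporter and co-expressed M1 receptor, stimulated with carbachol (final 1 uM, ~EC50), compound titration, 5 h at 37 °C. CCF4 loaded 1 h at RT; 460/530 nm ratio gave %activity and AC50.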

[16] = Stat Signaling Pathway (AID 446; active = well fitted curve in either direction with a large enough effect, not every such curve was filed as active;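 also: ME-180 cervical cancer cells given 40 pM IL-6 alongside compound; SIE-controlled beta-lactamase reporter measured as 460/530 nm FRET emission ratio; % is scaled to controls: 0 for no effect and ±100 for the full control effect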); conditions: ME-180 (cervical carcinoma) SIE beta-lactamase reporter, IL-6 stimulated, 5 h; series mostly up to 7.69 µM
In short: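 Normalization used AC90 stimulation (300 pM IL-6) and AC90 inhibition (125 nM pan-JAK inhibitor at 40 pM IL-6). The underlying signal is SIE-driven beta-lactamase in ME-180 cells after 5 h IL-6 exposure with compound.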

[17] = molecular target: Glucocorticoid receptor (Homo sapiens) (UniProt P04150); assay: GR-GFP Redistribution (AID 450;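 active = compounds whose dose series gives a full or clear partial fitted curve of increased nuclear translocation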; also: potency is read from the fitted curve at half-maximal effect); conditions: U2OS GR-GFP nuclear translocation, laser cytometry, 2 h
Sequence of Glucocorticoid receptor (Homo sapiens) (P04150 whole entry, looked up): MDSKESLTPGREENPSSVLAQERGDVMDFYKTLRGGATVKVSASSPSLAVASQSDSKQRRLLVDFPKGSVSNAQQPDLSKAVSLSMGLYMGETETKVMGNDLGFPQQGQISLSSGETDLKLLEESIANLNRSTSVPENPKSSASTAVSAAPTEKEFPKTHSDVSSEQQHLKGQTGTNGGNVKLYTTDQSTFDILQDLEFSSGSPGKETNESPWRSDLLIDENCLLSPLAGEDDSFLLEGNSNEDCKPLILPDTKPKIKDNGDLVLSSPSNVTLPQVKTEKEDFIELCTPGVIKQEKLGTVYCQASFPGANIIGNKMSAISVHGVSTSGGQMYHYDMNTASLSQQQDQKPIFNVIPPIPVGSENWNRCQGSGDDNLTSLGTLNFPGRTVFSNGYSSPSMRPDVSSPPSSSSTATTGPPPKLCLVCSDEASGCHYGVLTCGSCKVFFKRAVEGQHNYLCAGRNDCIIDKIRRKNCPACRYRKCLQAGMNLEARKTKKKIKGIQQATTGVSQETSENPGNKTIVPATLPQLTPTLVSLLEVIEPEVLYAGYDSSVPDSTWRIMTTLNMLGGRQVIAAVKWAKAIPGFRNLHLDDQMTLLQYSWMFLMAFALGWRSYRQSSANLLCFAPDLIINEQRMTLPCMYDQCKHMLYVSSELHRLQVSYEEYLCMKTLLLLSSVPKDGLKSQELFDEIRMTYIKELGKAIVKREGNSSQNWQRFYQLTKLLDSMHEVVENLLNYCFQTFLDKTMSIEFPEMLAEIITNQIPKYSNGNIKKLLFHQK

[18] = molecular target: Tyrosyl-DNA phosphodiesterase 1 (Homo sapiens) (UniProt Q9NUW8); assay: Confirmation Assay for Inhibitors of Tyrosyl-DNA Phosphodiesterase (TDP1) (AID 489007); conditions: recombinant human TDP1 enzymatic activity, dose-response; also: potency is read from the fitted curve at half-maximal effect; nearly all actives have a fitted effect of over 40% in size
In short: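 Compounds are preincubated 15 min at room temperature with 1 nM recombinant human Tdp1. The reaction starts on adding 15 nM FITC-phosphotyrosine DNA substrate, runs 5 min, and is detected by AlphaScreen beads after 10 min.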

[19] = molecular target: ATPase family AAA domain-containing protein 5 (Homo sapiens) (UniProt Q96QE3); assay: qHTS screen for small molecules that inhibit ELG1-dependent DNA repair in human embryonic kidney (HEK293T) cells expressing luciferase-tagged ELG1: Hit Confirmation using MMS Stimulated ELG1 (AID 624249); conditions: HEK293T luciferase-tagged ELG1 level; series mostly up to 46.1 µM;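 also: cells co-treated with MMS at 10 µM final alongside compound; luminescence of ELG1-luciferase fusion read with Amplight reagent; % is scaled to controls: 0 for no effect and ±100 for the full control effect; nearly all actives have a fitted effect of over 60% in size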
Sequence of ATPase family AAA domain-containing protein 5 (Homo sapiens) (Q96QE3 whole entry, looked up, the tested form may be a part): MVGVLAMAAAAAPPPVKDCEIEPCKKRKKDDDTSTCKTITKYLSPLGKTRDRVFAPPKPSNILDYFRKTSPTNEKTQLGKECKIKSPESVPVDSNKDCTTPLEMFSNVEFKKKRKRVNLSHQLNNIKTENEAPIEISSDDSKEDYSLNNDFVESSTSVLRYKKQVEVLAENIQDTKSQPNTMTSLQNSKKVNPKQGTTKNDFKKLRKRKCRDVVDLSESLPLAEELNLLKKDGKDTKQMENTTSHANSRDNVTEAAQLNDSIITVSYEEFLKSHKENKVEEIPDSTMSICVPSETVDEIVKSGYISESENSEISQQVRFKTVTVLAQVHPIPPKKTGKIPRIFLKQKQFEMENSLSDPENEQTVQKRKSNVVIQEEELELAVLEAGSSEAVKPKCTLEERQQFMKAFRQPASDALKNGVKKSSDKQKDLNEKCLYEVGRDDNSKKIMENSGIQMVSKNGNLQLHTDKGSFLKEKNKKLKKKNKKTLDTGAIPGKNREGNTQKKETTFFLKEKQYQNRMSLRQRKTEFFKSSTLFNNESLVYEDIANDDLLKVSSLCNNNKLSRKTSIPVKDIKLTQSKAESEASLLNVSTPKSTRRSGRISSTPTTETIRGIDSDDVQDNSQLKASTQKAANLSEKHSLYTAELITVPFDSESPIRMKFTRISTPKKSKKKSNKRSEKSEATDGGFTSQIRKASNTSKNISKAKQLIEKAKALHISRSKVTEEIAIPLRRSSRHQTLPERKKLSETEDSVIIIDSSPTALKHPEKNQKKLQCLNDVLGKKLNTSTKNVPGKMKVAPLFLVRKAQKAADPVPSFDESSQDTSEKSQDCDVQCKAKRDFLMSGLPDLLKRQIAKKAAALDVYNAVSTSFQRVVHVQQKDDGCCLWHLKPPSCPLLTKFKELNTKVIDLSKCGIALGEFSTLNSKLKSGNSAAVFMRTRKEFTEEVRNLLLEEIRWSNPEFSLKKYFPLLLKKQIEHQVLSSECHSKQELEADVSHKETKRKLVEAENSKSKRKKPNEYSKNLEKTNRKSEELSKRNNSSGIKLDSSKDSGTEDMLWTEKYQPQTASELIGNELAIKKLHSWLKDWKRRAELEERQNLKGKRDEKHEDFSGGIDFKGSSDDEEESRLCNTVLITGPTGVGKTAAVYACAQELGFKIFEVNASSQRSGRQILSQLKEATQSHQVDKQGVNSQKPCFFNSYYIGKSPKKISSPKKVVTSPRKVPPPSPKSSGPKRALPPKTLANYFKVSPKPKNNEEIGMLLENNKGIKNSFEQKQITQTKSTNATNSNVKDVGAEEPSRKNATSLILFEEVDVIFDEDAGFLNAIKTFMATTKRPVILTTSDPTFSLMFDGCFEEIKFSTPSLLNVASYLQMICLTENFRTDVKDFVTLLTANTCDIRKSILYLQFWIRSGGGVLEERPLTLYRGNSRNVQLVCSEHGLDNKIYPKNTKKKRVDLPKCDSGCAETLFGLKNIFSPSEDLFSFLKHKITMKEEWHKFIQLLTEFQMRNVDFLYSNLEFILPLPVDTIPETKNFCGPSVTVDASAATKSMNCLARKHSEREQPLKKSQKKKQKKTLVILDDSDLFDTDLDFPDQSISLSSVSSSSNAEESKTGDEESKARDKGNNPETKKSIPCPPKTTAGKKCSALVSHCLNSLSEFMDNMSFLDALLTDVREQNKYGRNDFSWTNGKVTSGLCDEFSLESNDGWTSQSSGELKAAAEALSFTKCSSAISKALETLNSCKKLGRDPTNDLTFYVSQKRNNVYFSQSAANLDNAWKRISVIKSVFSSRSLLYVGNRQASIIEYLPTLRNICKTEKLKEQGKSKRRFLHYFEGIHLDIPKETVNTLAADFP
In short: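 Hit confirmation in an ELG1-luc HEK293T line: about five hours after plating, wells got compound plus MMS at a final 10 µM. A 16 h incubation preceded Amplight-based luciferase measurement.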

[20] = qHTS screen for small molecules that inhibit ELG1-dependent DNA repair: Hit Confirmation with MMS Viability (AID 624251); conditions: Cell viability with MMS; series mostly up to 46.1 µM;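 also: viability read 16 h after compound addition; % is scaled to controls: 0 for no effect and ±100 for the full control effect; nearly all actives have a fitted effect of over 60% in size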
In short: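 CellTiter-Glo viability of ELG1-luc HEK293T cells after 16 h with compound plus 10 µM MMS.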

CC1(Cc2ccccc2Cl)C(=O)Nc2ccc(OC(F)(F)F)cc21 (configuration not stated)
inactive: Potency [1] | activation [2] 0.883% [at 17.1 µM, percent relative to cAMP agonist control] | Potency [3] | activity change, negative = inhibition [4] -9.83% [at 30.8 µM] | activation [5] 5.61% [at 30.8 µM]

Cc1ccc(C)c(N2CCN(C(=O)c3cccn4c(=O)c5ccccc5nc34)CC2)c1
inactive: Potency [1] | Potency [2] | Potency [3] | Potency [4] | Potency [5]

CCN1C(=O)N(S(=O)(=O)C(F)(F)F)[C@@H](c2ccccc2)C(C(=O)OC)=C1C
inactive: outcome [6] | outcome [7] | outcome [8] | outcome [9] | outcome [10] | Potency [1] | Potency [2] | Potency [3] | Potency [4] | Potency [5]

Cc1c2cc(O)c(=O)cc-2oc2cc(O)c(O)cc12
active: Potency [11] 1.83 µM
inactive: Potency [1] | activation [2] -3.29% [at 17.1 µM, percent relative to cAMP agonist control] | Potency [3] | activity change, negative = inhibition [4] -2.73% [at 30.8 µM] | activation [5] 0.526% [at 30.8 µM]

Cc1ccc(/C=C/C(=O)Nc2ccc([N+](=O)[O-])c(NC(=O)/C=C/c3ccc(C)o3)c2)o1
inactive: outcome [13] | Potency [1] | activation [2] 6% [at 17.1 µM, percent relative to cAMP agonist control] | Potency [3] | activity change, negative = inhibition [4] 4.14% [at 30.8 µM] | activation [5] 27.5% [at 30.8 µM]
active: Potency [12] 3.77 µM

O=C(O)CN1C(=O)/C(=C\c2cc([N+](=O)[O-])ccc2OCc2ccccc2Cl)SC1=S
inactive: Potency [1] | activation [2] 2.47% [at 17.1 µM, percent relative to cAMP agonist control] | Potency [3] | activity change, negative = inhibition [4] -20.4% [at 30.8 µM] | activation [5] 29.5% [at 30.8 µM]

COc1ccc2nc(N3CCCC3)c(C#N)cc2c1
inactive: Potency [11] | Potency [1] | activation [2] 3.12% [at 17.1 µM, percent relative to cAMP agonist control] | Potency [3] | activity change, negative = inhibition [4] -11.6% [at 30.8 µM]

CCOC(=O)C1CCCN(c2nc3ccccc3nc2C(C#N)C(=O)OC(C)C)C1 (configuration not stated)
inactive: activity change, negative = inhibition [14] -3.2% [at 17.2 µM] | activity change, negative = inhibition [15] -22.1% [at 17.2 µM] | outcome [16] | Potency [17] > 20.6 µM | Potency [1] | activation [2] 6.19% [at 17.1 µM, percent relative to cAMP agonist control] | Potency [3] | activity change, negative = inhibition [4] 0.815% [at 30.8 µM] | activation [5] 36.1% [at 30.8 µM]

O=C1c2cccc3c(O)ccc(c23)C(=O)N1c1ccc(Cl)cc1
inactive: Potency [4]
active: Potency [11] 4.11 µM | Potency [1] 112 µM | Potency [2] 112 µM | Potency [3] 84.9 µM | Potency [5] 39.8 µM

CC(=O)/C(=N/Nc1ccccc1)Sc1nnc(CCc2ccccc2)n1-c1ccccc1
inactive: Potency [1] | Potency [2] | Potency [3] | Potency [4] | Potency [5]

COc1cc(CN(C)CC2CCCN(CCc3ccccc3F)C2)cc(Cl)c1OC (configuration not stated)
inactive: Potency [1] | Potency [2] | Potency [3] | Potency [4] | Potency [5]

COC(=O)c1cc2c(N)c(C(=O)c3ccc(Cl)cc3)sc2nc1C(OC)OC
inactive: Potency [11] | Potency [1] | activation [2] 5.58% [at 17.1 µM, percent relative to cAMP agonist control] | Potency [3] | activity change, negative = inhibition [4] -4.3% [at 30.8 µM] | activation [5] 42.3% [at 30.8 µM]

CCOc1cc(/C=C/C(=O)OCC(=O)NCc2ccco2)cc(Cl)c1OC
inactive: Potency [1] | Potency [2] | Potency [3] | Potency [4] | Potency [5]

O=[N+]([O-])c1ccc(-n2nnnc2-c2ccccc2)c([N+](=O)[O-])c1
inactive: Potency [1] | Potency [2] | Potency [3] | Potency [4] | Potency [5]

O=C1/C(=C/c2ccco2)Oc2c1ccc(O)c2CN1CCCCC1
inactive: Potency [1] | Potency [2] | Potency [4] | Potency [5]
active: Potency [11] 32.6 µM | Potency [3] 84.9 µM

COc1ccc(C(CC(=O)N2CCCC2)c2c(OC)cc(OC)c3c(-c4ccccc4)cc(=O)oc23)cc1 (configuration not stated)
inactive: Potency [1] | Potency [2] | Potency [3] | Potency [4]
active: Potency [18] 2.24 µM

CCN(CC)c1nc2ccccc2nc1C(C#N)C(=O)NCCc1ccccc1 (configuration not stated)
inactive: Potency [1] | Potency [2] | Potency [4]
active: Potency [11] 6.51 µM | Potency [3] 84.9 µM

COc1cc(N)c(Cl)cc1C(=O)OCC(=O)c1ccc2c(c1)NC(=O)CO2
inactive: Potency [19] | outcome [20] | Potency [1] | Potency [2] | Potency [3] | Potency [4] | Potency [5]

CCOC(=O)C1=C(C)N=c2sc(=Cc3cc(Cl)c(OCC(=O)O)c(Cl)c3)c(=O)n2C1c1cccc(OC)c1 (configuration not stated)
inactive: Potency [1] | Potency [2] | Potency [3] | Potency [4] | Potency [5]
